# Laboratory results from ChEMBL document CHEMBL3988442, “University of Dundee, Small-Polar-MMV Screening Library” (2021).
# Target: AMP-activated protein kinase, AMPK (Homo sapiens) (UniProt P54646+O43741+P54619+Q9UGJ0+Q9Y478+Q13131+Q9UGI9)
# Assay: AMP-dependent Kinase enzyme assay. An in vitro enzyme assay that detects ADP turnover that is directly proportional to AMPK activity. This uses naive AMPK that is activated during the assay with MK-8722
# Format: functional
# Set-up: scale not given: direction of the effect not stated beside the values
# Conditions: 30 µM
row,SMILES,Percent Effect
1,CN(Cc1cc(Br)cn1C)C(=O)Cc1cccc(O)c1,-0.828%
2,COc1ccc(C(=O)N2CCN(C(=O)CCCc3cn[nH]c3)CC2)cc1,3.5%
3,Nc1cc(-c2c[nH]nc2C2CCN(C(=O)C3CCCC3)C2)ccn1 (stereo unspecified),-6.9%
4,O=C1NCCCCC1NC(=O)N1CCc2ccccc21 (stereo unspecified),-3.02%
5,Cc1cnn(C2CCCN(C(=O)c3cc[nH]n3)C2)c1 (stereo unspecified),-0.778%
6,O=C(c1nc(N2CCCC2)ncc1Cl)N1CCN(Cc2ccsc2)CC1,7.12%
7,O=C1NCCCN1Cc1nc(-c2ccc(N3CCCCC3)cc2)no1,3.5%
8,Cc1nnc(-c2cccc(C#N)c2)n1C1CCN(C2CC2)C1=O (stereo unspecified),-1.74%
9,COC(=O)C1CCN(C(=O)Cn2nc(C)nc2-c2ccccc2)CC1,-7.76%
10,Cc1noc(C)c1CNCC1CNc2ccnn2C1 (stereo unspecified),-0.962%
11,COCCOCC(=O)Nc1nc2c(OC)cc(F)cc2s1,3.08%
12,COCCN1C[C@@H](C(=O)O)[C@H](c2ccccc2C)C1,-1.51%
13,CN(C)CC1(O)CCCN(C(=O)Cn2nc3ccccc3n2)CC1 (stereo unspecified),-12.7%
14,Cc1nnc(CN(C)CC(=O)N2CCCN(C3CCCC3)CC2)n1C,-11.4%
15,NC(=O)CNC(=O)c1cc(Cn2cnc3ccccc32)[nH]n1,-3.37%
16,Cc1cc(N2CCOC(c3ccccn3)C2)nc(N)n1 (stereo unspecified),10.1%
17,O=C(C1CC(c2ccccc2)=NO1)N1CCc2ccccc21 (stereo unspecified),13.9%
18,Cc1nn(C)c(C)c1-c1ccc(=O)n(C(C)C(=O)NC2CCCCC2)n1 (stereo unspecified),12.6%
19,CC(C)(C)NC(=O)c1cnc2n1CCCC2,0.336%
20,COc1ccc(CCN(C)C(=O)CN2C(=O)OC[C@@H]2C(C)C)cc1OC,4.03%
21,Cc1cn[nH]c1C1COCCN1Cc1ccsc1 (stereo unspecified),14.3%
